SMILES strings stand for the structures. The whole screen tested about 68,000 compounds, of which about 2,700 (4%) showed an effect of 50% or more. The sample as a whole holds a higher share of strong results than the screen did.

This assay concerns Plasmodium berghei. In words: Screen against P. berghei liver stage (PbLuc), transformed with Luciferase, at 2uM. The class given is functional, HepG2. To be noted: tested at 2 uM.
Regarding `COCCNC(=O)C(C)N1CCN(C)CC1` (centres undefined), the INHIBITION is recorded as 7.9%. The result for `CNC(=O)NCC(=O)N1CCCC1Cc1cccc(F)c1` (centres undefined) reads 41.21%; that for `O=C(c1cnccn1)N1CCCC(Cc2cncc3ccccc23)C1` (centres undefined), 99.92%. Next, `Cc1cc(C(=O)Nc2n[nH]c(C3CC3)n2)c2c(C)noc2n1`: -54.55%.

As to `CS(=O)(=O)NCC1CCCN(C(=O)Nc2ccccc2Cl)C1` (centres undefined), the INHIBITION is reported as -7.21%.

Take `COC(C)(C)CNC(=O)N1CCCC1c1c(C)n[nH]c1C` (centres undefined): the INHIBITION is 22.83%. Turning to `CN(Cc1ccccc1O)C(=O)NC1CCCN(c2ncccn2)C1` (centres undefined), the INHIBITION amounted to -12.48%.

`CC(COCC(F)(F)F)NC(=O)c1ccc(-c2ccco2)[nH]c1=O` (centres undefined): the INHIBITION is 69.67%.

As for `N#CCCn1nc(C(F)(F)F)c2c1CCCC2`, the INHIBITION is reported as 17.01%. As for `O=C(CCC(=O)N1CCOCC1)NCc1cccnc1-n1cccn1`, the INHIBITION is -15.37%. Next, `COCCN1CCOCC12CCN(C(=O)c1ccoc1)CC2`: 52.62%; `COCCNC(=O)N1CCN(C(C)C(=O)NC(C)C)CC1` (centres undefined): 21.22%. `CCN1CCC2(CC1)OCCN2C(=O)c1cc(Cl)c(OC)c(Cl)c1`: the INHIBITION was 19.62%. Next, `Cc1nc(Nc2nccs2)cc(C2CCCN2)n1` (centres undefined): -26.8%; `CCc1cc(NCC(N)=O)nc(N2CCCCC2)n1`: 55.18%.

Consider `OCC1(O)CCN(c2ccnc3c(C(F)(F)F)cccc23)CC1`, for which the INHIBITION is -100.41%. Next, `COCCOCC(=O)NCc1ccc(N(C)C)nc1`: 64.08%.

With `Cc1cccc(NC(=O)N(CCC(F)(F)F)C[C@H](O)CO)c1`, the INHIBITION is on record as -24.88%.

Regarding `CC(C)c1ncncc1C(=O)N1CCCN(Cc2cccs2)CC1`, the INHIBITION is listed as 8.37%. Regarding `CN(Cc1ccco1)C(=O)c1ccc(=O)n(C)c1`, the INHIBITION was found to be 1.13%. For `CC(C)Cn1cncc1Cn1cccc(C(F)(F)F)c1=O`, the INHIBITION is given as 1.22%. As for `COc1ccc(F)cc1-n1cnc(CCNC(C)=O)c1`, the INHIBITION was determined as 45.82%. With `CN(CCc1ccccc1)Cc1cc(C(=O)N2CCSCC2)no1`, the INHIBITION worked out at 72.05%. In the case of `CN1CCN(C(=O)c2cn(Cc3ccccc3)c3ncccc23)CC1`, the INHIBITION was 46.61%. The result for `Cc1cccc(C(=O)NC(C)CN2CCCC2=O)n1` (centres undefined) reads 5.91%; that for `Cc1nc(CNC(=O)NCCC2=CCCC2)oc1C`, 67.51%; that for `COC(=O)NCC(=O)N1CCCn2nc(CN3CC[C@H](F)C3)cc2C1`, 52.85%. The result for `COC(=O)c1ccc2ccn(CC3CCCCO3)c(=O)c2c1` (centres undefined) reads -32.35%. The result for `CN(C)C(=O)CCC(=O)N1CCC2(CC1)COC2` reads 15.02%; that for `CCC(C(=O)NC1CCCCC1)n1cccc(OC)c1=O` (centres undefined), -6.88%. Turning to `CCOc1cccc(C(C)NC(=O)N2CCC(C(N)=O)CC2)c1` (centres undefined), the INHIBITION is on record as -31.3%. The result for `Cc1ccc(CCNC(=O)Cn2nc(C)n(Cc3ccccc3)c2=O)o1` reads -9.48%; that for `CCn1cnnc1CNC(=O)N(C)Cc1ccc(F)c(F)c1`, -2.9%; that for `CC1CCC(NS(=O)(=O)CC(=O)Nc2ccc(N3CCCC3)cn2)CC1` (centres undefined), -3.25%. Consider `CC(C)N1CCOC(c2ccnc(N(C)C)n2)C1` (centres undefined), for which the INHIBITION is listed as -2.41%. The result for `COc1cccc(NC(=O)N(CCO)Cc2ccsc2)c1` reads -75.39%; that for `O=C(NCCOc1ccc(Cl)cn1)Nc1ccccn1`, -65.52%; that for `O=C1CCCN1Cc1ncn2c1CN(C(=O)c1cccc(F)c1)CCC2`, 21.33%. Next, `CN(Cc1c(F)cccc1Cl)C(=O)c1cnn(CCN2CCCCC2)c1`: 60.04%; `Fc1ccc(OCCNC2CCN(Cc3ccncc3)CC2)c(F)c1`: 4.19%; `O=C(O)C1CCCN(C(=O)CCn2ccc3c(Cl)cccc32)C1` (centres undefined): -23.9%. As to `O=C(NCCCO)c1cc(-c2ccc3c(c2)CCO3)n[nH]1`, the INHIBITION is recorded as -56.16%. In the case of `CCc1nc(C2CCCN(C(=O)c3ccc(O)nc3)C2)no1` (centres undefined), the INHIBITION came out at 9.82%. Next, `CCCc1n[nH]c(C2CN(C(=O)Cn3ccccc3=O)CCO2)n1` (centres undefined): -53.98%; `CC(C)N1CC(C(=O)NCc2ccnc(-n3cccn3)c2)CC1=O` (centres undefined): -47.05%. Next, `COCCSCC(=O)NCc1ccc(N(C)C)nc1`: 1.8%; `CCc1nc(C2CCCN(C(=O)c3ccc4[nH]cnc4c3)C2)no1` (centres undefined): 52.52%.

For `COc1ccc(-c2cc3nn(CC(N)=O)c(=O)n3c(C)n2)cc1`, the INHIBITION amounted to 52.74%.

Regarding `Cc1cc(CN(C)CCN(C)c2ccccc2)no1`, the INHIBITION is reported as 7.62%. Next, `O=S(=O)(CC1CC1)c1ncc(CN2CCSCC2)n1CC1CCCO1` (centres undefined): 65.76%; `CCC[C@H]1CN(S(=O)(=O)c2ccc(-c3c(C)noc3C)s2)C[C@@H]1N`: 29.53%; `Fc1ccc(OCCNC2CCN(Cc3ccccn3)CC2)c(F)c1`: -31.26%. Take `Cc1nn(C)cc1C1=NS(=O)(=O)N(C)C(C(=O)Nc2ccc(Br)cc2)=C1`: the INHIBITION is 22.84%.

For the compound `Cc1nc(O)cc([C@@H]2CN(C(=O)C3CC3)C[C@H]2c2ccccc2F)n1`, the INHIBITION is -7.22%. The result for `COCCO[C@@H]1C[C@H]2CN(C(=O)c3cnccn3)CCN2C1` reads -1.27%; that for `CC1CN(CC(=O)NCc2ccc(F)cc2)CCN1c1nccs1` (centres undefined), -4.29%; that for `CN(CCN1CCCCCC1)C(=O)c1c(O)cccc1O`, -46.57%. Take `O=C(O)[C@@H]1CN(C(=O)c2ccc3[nH]nnc3c2)C[C@H]1c1ccccc1`: the INHIBITION is listed as 39.57%. As for `O=C(c1cc(C2CC2)[nH]n1)N1CCN(Cc2ccsc2)CC1`, the INHIBITION was found to be 44.43%.

Regarding `CCCS(=O)(=O)N1CCN(c2ccnc(N3CCCCC3)n2)CC1`, the INHIBITION is 5.38%. Next, `Cc1noc(C)c1NC(=O)NC1CCN(C(=O)OC(C)(C)C)CC1`: 11.92%; `CCc1nc(C2CCCN2C(=O)CCCn2cncn2)no1` (centres undefined): 37.31%.

On to `CC(C)CC(C)N(C)C(=O)CCn1cccn1` (centres undefined), for which the INHIBITION is recorded as 62.51%.

On to `CC(NCc1ccncc1)c1cc2c(cc1Br)OCCO2` (centres undefined), for which the INHIBITION was found to be 42.7%. The result for `O=C(NCc1cncc2c1CCN(CC1CCOC1)C2)c1ccco1` (centres undefined) reads 7.33%; that for `O=C(c1cocn1)N1CCC2(CC1)CC(OCC1CC1)CO2` (centres undefined), 1.33%. Next, `CC(NC(=O)N(C)Cc1cccc(OC(F)F)c1)c1nncn1C` (centres undefined): 59.03%. For `O=C(NCc1cc[nH]n1)NCC(O)c1ccc(F)c(F)c1` (centres undefined), the INHIBITION is listed as -87.87%. Turning to `CC(C)C(=O)N1CCC2(CN(CC3CCCC3)C2)C1`, the INHIBITION is reported as 0.32%. Regarding `Cc1cc(NCCc2nnc(N)s2)nc(-c2ccccc2)n1`, the INHIBITION is 7.02%.

On to `CCOCCC(=O)N1CCc2cccc(S(=O)(=O)N3CCOCC3)c2C1`, for which the INHIBITION is given as 23.82%. For `O=C(NC1CCC(O)CC1)c1cnc2c(cnn2C2CCCC2)c1` (centres undefined), the INHIBITION is recorded as 38.49%. For `c1ccc2oc(CCCN3CCCC3c3noc(C4CC4)n3)nc2c1` (centres undefined), the INHIBITION came to 18.86%. Next, `CN(C)c1ccc(CCNC(=O)NCc2ccc(N(C)C)nc2)cc1`: -18.67%; `CCCc1nc(CN2CCCC2c2cnn(C)c2)cs1` (centres undefined): 58.52%; `c1ccc(CCN2CCN(c3ccc4nncn4n3)CC2)nc1`: -59.79%. The result for `CCS(=O)(=O)Nc1cnn(Cc2cccc(C)c2)c1` reads 52.95%. Turning to `O=C(Cc1cnc(-c2c(Cl)cccc2Cl)s1)N1CCC2(CC1)OCCO2`, the INHIBITION worked out at -6.29%. With `COc1ccc2cc(C(=O)N3CCCC3Cn3cc(C)cn3)[nH]c2c1` (centres undefined), the INHIBITION was 53.98%.

With `CCc1nc(C2CCCN2Cc2nc3ccccc3o2)no1` (centres undefined), the INHIBITION is recorded as -32.11%. Regarding `CCN(C(=O)NCCc1cccc(F)c1F)C(C)CS(C)(=O)=O` (centres undefined), the INHIBITION is recorded as 64.2%. `O=C(NCCOCCO)[C@@]12CNC[C@@H]1CN(C1CCCC1)C2`: the INHIBITION is on record as 45.82%. Next, `COCC1(CNC(=O)[C@@]23CNC[C@@H]2CN(C2CCCC2)C3)CC1`: 83.98%; `C[C@@H]1CN(S(=O)(=O)N2CCCCCC2)C[C@@]1(O)C1CCC1`: 6.68%; `Nc1ncc(C(=O)N2CCC(O)(CO)CC2)c(-c2ccccc2)n1`: 32.04%.

With `Cc1ccc(C(=O)NC2CCCN(C)C2)c(=O)[nH]1` (centres undefined), the INHIBITION was determined as 52.84%.

Turning to `CC1CCN(c2ccc(=O)n(CC(=O)N(C)Cc3ccccc3)n2)CC1`, the INHIBITION is -7.56%. In the case of `CC(C)c1ncncc1C(=O)N1CCN(Cc2cccnc2)CC1`, the INHIBITION was found to be 33.61%. The result for `O=C(NCc1cccnc1)[C@@H]1CC[C@@H]2[C@@H](CCN2c2ncc(F)cn2)O1` reads 12.7%; that for `Cc1ccccc1CC(C)NC(=O)Nc1cnn(CC(N)=O)c1` (centres undefined), 81.1%. The result for `O=C(CSc1ccc(F)cc1)NS(=O)(=O)c1ccc2c(c1)OCCO2` reads 13.91%. The result for `C1CCN(CCN2CCCCC2C2OCCO2)CC1` (centres undefined) reads -26.04%; that for `CCc1ccc(C(=O)N2CCN(CCO)CC2)o1`, 31.7%; that for `CCCn1ccnc1-c1nccn1CCC(N)=O`, 43.44%.

`CC(C)(Oc1ccc2c(c1)CCCC2=O)C(=O)NCc1ccco1`: the INHIBITION is reported as 15.88%. The result for `CCC(O)Cn1nc(CCSC)nc1-c1ccc2[nH]ccc2c1` (centres undefined) reads 20.45%; that for `COc1ncc(CN2C[C@@H]3CC[C@@](O)(c4ccc(C)cn4)[C@@H]3C2)cn1`, -2.21%.

`COCCCn1ccnc1-c1cnc(OC)nc1`: the INHIBITION is given as -26.85%.

Turning to `CN1CCOC[C@H]1c1nc(-c2cccnc2)c[nH]1`, the INHIBITION came to 5.77%.

Regarding `O=C(Nc1cccc(CNCc2csc(Br)c2)c1)C1CC1`, the INHIBITION is -0.64%. Consider `CCC1(c2ccc(NS(=O)(=O)N(C)C)cc2)CCC(=O)NC1=O` (centres undefined), for which the INHIBITION is -11.81%.

For `CN1CCCCC1Cc1nc2c(cc1C(N)=O)CCC2` (centres undefined), the INHIBITION is recorded as 62.39%. As for `NC(=O)c1cc2c(nc1CC1CCCCO1)CCC2` (centres undefined), the INHIBITION is reported as 38.83%. As for `C[C@@H]1CN(c2nc3c(cc2C(N)=O)CCC3)CC[C@@]1(O)C1CCC1`, the INHIBITION is recorded as 2.79%.

(Values after ChEMBL document CHEMBL4513216, “Probing the Open Global Health Chemical Diversity Library for Multistage-Active Starting Points for Next-Generation Antimalarials” (ACS Infect Dis, 2020).)
